# Test results: the supplement of paper PMC3334620
# Whole data set: some 33,000 sequences, median “E-score (-0.5 to 0.5)” near -0.016, cut for the highest 2% near 0.3. The list comes from a sample in which the highest values are over-represented; it also holds similar and randomly drawn sequences.
# Target: T1, Yer184c (UniProt P39961)
# T1 sequence: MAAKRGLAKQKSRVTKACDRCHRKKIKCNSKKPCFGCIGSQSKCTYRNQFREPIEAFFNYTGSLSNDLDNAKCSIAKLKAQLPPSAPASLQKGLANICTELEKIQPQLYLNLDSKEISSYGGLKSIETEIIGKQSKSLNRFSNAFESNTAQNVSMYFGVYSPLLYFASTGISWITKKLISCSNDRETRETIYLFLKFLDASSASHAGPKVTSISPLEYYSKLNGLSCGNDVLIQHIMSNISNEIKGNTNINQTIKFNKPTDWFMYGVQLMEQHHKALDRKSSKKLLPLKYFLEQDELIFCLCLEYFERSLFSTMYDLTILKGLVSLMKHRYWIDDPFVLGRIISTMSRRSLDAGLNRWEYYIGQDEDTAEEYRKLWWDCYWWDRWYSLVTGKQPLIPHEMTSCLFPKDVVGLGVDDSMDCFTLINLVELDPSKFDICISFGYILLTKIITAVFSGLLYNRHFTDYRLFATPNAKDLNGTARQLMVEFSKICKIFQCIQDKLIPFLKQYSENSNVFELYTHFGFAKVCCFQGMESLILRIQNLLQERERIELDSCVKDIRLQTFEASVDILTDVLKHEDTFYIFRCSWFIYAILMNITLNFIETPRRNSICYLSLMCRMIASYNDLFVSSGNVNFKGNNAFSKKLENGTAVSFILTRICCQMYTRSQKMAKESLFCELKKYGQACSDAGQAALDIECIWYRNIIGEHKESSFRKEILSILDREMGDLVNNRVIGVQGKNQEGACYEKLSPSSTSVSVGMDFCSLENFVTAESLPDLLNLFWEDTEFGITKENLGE
# Assay: PBM E-score (8-mer binding enrichment) (E-score (-0.5 to 0.5)); higher = stronger / more preferred TF binding
# Conditions: protein concentration: 100 nM; construct: GST-full length
# Method: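 Universal 'all 10-mer' protein binding microarrays (Agilent AMADID 015681) probed with GST-tagged S. cerevisiae TFs (full-length or DBD) made by in vitro transcription/translation (PURExpress), about 100-200 nM. Bound TF was detected with fluorescent anti-GST. Each ungapped 8-mer (which stands for itself and its reverse complement) is scored by the PBM enrichment score (E-score), a modified Wilcoxon-Mann-Whitney statistic from -0.5 to +0.5, computed with the Universal PBM Analysis Suite. Scale: above 0.35 generally sequence-specific binding.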
row,Sequence,PBM E-score
1,CAATGCCG,0.22
2,AACTGCAA,0.0848
3,ATCGGCCA,0.125
4,CACTGCGA,-0.0568
5,AACCGCGA,0.225
6,GGGCCTTA,-0.209
7,ATTATCCA,0.0655
8,CGGCCGCC,0.209
9,ACCGGCGA,0.284
10,CGGAATTA,0.352
11,ATGCGGAA,0.271
12,GAAAACCA,-0.0101
13,AGACTCTA,-0.124
14,CACCCGGG,0.189
15,CACCGGCC,0.177
16,TCAGCAAA,0.158
17,AAGCGCCA,-0.208
18,CTCTTCAA,-0.129
19,AGGGAACA,0.00359
20,TATATACA,0.164
21,AGAGAGTG,-0.158
22,CGTAAGTC,-0.00193
23,CAGATCCG,0.317
24,ATAGTGAC,-0.0492
25,TTAGGCAA,-0.168

row,Sequence,PBM E-score
1,GACCGAAC,0.33
2,TGGGAAAA,-0.0424
3,GCATCCGA,0.176
4,CGAATTTC,0.276
5,ATGCCCCG,-0.139
6,ATGCTCTC,-0.0198
7,ACTCGGGA,0.199
8,CCGGATTA,0.352
9,GAAAGAGC,-0.0552
10,GACCAAAA,0.309
11,ACAGAACT,0.116
12,GAACGGAA,0.267
13,CTCAACAG,-0.0543
14,AGAATGCT,-0.168
15,GTCCGAAA,0.316
16,GAGTTAGC,-0.0328
17,GCTGTTAC,-0.0967
18,AAATTCCC,-0.0964
19,GGGCTAGA,-0.183
20,AAATGATA,0.162
21,CCGGATCG,0.352
22,CGTTCGGA,0.342
23,CCCTCATA,-0.288
24,ACCGTAAA,0.0422
25,ACTAAGAT,0.154

row,Sequence,PBM E-score
1,TGCCGCAA,0.135
2,AGTAGCCG,0.198
3,ACGGCTTA,0.193
4,CTCCGGAC,0.328
5,ACCAGACT,-0.0238
6,GAGTGGCC,-0.0531
7,CATCGAAG,-0.0421
8,GTTCCGGA,0.438
9,GTCTCATA,-0.0146
10,CGACAGTC,-0.182
11,CCGGACAA,0.29
12,GATCCGCC,0.0797
13,ATGCGTGA,0.0231
14,CCTTGCCG,0.124
15,GCCCGTGA,-0.132
16,AATATTAA,0.311
17,GGGAGTAA,0.109
18,GAGCATCC,-0.111
19,AATTCGGC,0.24
20,GTTTCGGA,0.304
21,TGTCCGAA,0.334
22,CGGTTGAC,0.113
23,TCGCGGAA,0.137
24,GAGCCGGC,0.406
25,CAACGCCG,0.294

row,Sequence,PBM E-score
1,GGTGCAGA,-0.206
2,CGCCGGCA,0.345
3,GGACTTTA,0.156
4,ACCAATCA,0.0919
5,ACCCGGCA,0.187
6,ACATACCA,-0.12
7,GGCCAACA,-0.0401
8,GAGGTCGA,-0.158
9,CGAGGTTA,-0.00293
10,CGCATGAG,-0.284
11,CTGTGTTC,0.093
12,CAATTAAG,0.21
13,ACGGATTA,0.183
14,AATTCCAT,0.0965
15,GCCCGGCC,0.242
16,CCGCCGAA,0.313
17,CAATTCCC,0.178
18,TCAATGGA,-0.0551
19,ATTTATTA,0.216
20,AGTCTTCA,-0.0522
21,CTCCGAGA,0.247
22,GTGGCCAA,-0.156
23,GGGACGAA,0.0852
24,CCGGGATA,0.315
25,CACAATCA,0.00768

row,Sequence,PBM E-score
1,ACGGAATC,0.301
2,TAAGCACA,0.189
3,ATTGTTCG,0.346
4,ACCTCTAA,0.0296
5,ACAGCGAA,0.117
6,CGCATGAA,0.0183
7,AGAGACAC,-0.119
8,CTCGGCAG,0.31
9,CCGCGGCA,0.409
10,CACGGACC,0.192
11,CAGGAACG,-0.0846
12,CTTCGGAA,0.394
13,ATTAGCGC,0.056
14,GTCCGGGA,0.342
15,ATGCTATG,-0.117
16,AGCGGCCG,0.315
17,ATCGTGGC,-0.101
18,TCCGGCCA,0.218
19,GGCGGAAC,0.199
20,GGCATACC,-0.214
21,AATCGTAT,0.039
22,ACGGCAAG,0.0759
23,AATTCGGA,0.343
24,TCATTAAA,0.343
25,CGCCCGGC,0.213

row,Sequence,PBM E-score
1,ATGAACAG,0.17
2,CACTTCTC,-0.119
3,ATGTTCCC,-0.107
4,CATTGTGA,-0.164
5,CTATTAAA,0.21
6,CCGAAAAA,0.371
7,AAACCCCG,0.0829
8,GTTTAAAC,0.32
9,ACTCCGAG,0.233
10,AAGGCCGA,0.338
11,AAGAAATT,0.346
12,CGCGGCCG,0.251
13,AGTCTCAG,-0.104
14,CCAGACCC,-0.262
15,CGTTCCGA,0.236
16,CCAGCCGA,0.205
17,ACGCGACA,-0.0168
18,CACTAGGC,-0.175
19,GTATCCGA,0.304
20,CCGGGCCG,0.429
21,AGCCCGGG,0.268
22,ACCCGAGG,-0.00171
23,GCTATCCC,-0.16
24,CAGCGGCG,0.0785
25,GCGGAAAA,0.216

row,Sequence,PBM E-score
1,GACCGAAA,0.265
2,ATATTTCA,0.201
3,ATTGTCCC,-0.0916
4,GTTGGAGA,0.0278
5,GCTCGGAA,0.334
6,ACAACCGA,0.261
7,CGGAGACC,0.0297
8,CAGTTGAC,-0.0401
9,GAGCCTAA,-0.0836
10,CAGTTAGA,-0.0352
11,GCCGAACC,0.323
12,ACATCCTG,0.0484
13,AACCGGAT,0.366
14,ACTTCGGA,0.337
15,ACGGAATA,0.321
16,AGCGGCCA,-0.161
17,ACGACCGG,0.0371
18,ACTATGCA,-0.111
19,ACCCGGGC,0.233
20,CCGAACTA,0.323
21,GCCGGCTA,0.266
22,AAATGCTC,-0.0216
23,AGGTAGAA,-0.0769
24,AGTTGACA,0.0221
25,CTAGAGTA,-0.0589

row,Sequence,PBM E-score
1,CACCGGGA,0.152
2,CTATCCGA,0.119
3,GAGCCCCA,-0.266
4,ATTCCGAC,0.211
5,CGGACAAC,0.373
6,CGTCCGGC,0.296
7,AGGGCCCG,0.0448
8,TAGACCTA,-0.0542
9,AGGCAAGA,-0.112
10,GGTAAGCA,-0.146
11,AACCGGCA,0.238
12,GGACCCAC,-0.182
13,GGTGCCAC,-0.119
14,TGGATCAA,-0.0363
15,ATATCCGC,0.178
16,CTACTGGA,-0.271
17,GGAGTAAA,0.134
18,GATGAGCA,0.0238
19,ACCGAGAA,0.282
20,GCCAGATA,-0.0238
21,AATTACCT,0.0235
22,GCGAATAA,0.0477
23,CGGAATGC,0.249
24,CCAAAGCC,-0.0564
25,ACCGAAAC,0.264

row,Sequence,PBM E-score
1,GCCGGCGC,0.406
2,CTGGCTAC,-0.13
3,GACGGCAA,0.148
4,CGGAACGC,0.241
5,ACAACGTC,-0.0597
6,CTAGGAGA,-0.0687
7,ATCTTCGG,0.35
8,CGGTACCA,0.0778
9,AAGTCCCC,-0.18
10,GCCGCGCA,0.0353
11,AGTAGGTC,-0.225
12,ACCCGAGT,0.0508
13,CCTTGGAA,0.00859
14,CCGCCAAA,0.14
15,GTTAGCTA,-0.119
16,AACGGCCG,0.3
17,GCCAACCC,-0.059
18,CCGGACGA,0.323
19,GCCGAGCC,0.34
20,AGTGAGCA,-0.0113
21,ATTTCGGC,0.373
22,AACGGAGA,0.107
23,CGGGACCG,0.31
